# About 8,600 (12%) of roughly 69,000 compounds showed an effect of 50% or more. The sample as a whole holds a higher share of strong results than the screen did.
# Tested on: Plasmodium berghei
# Test: Screen against P. berghei liver stage (PbLuc), transformed with Luciferase, at 10uM
# Format: functional, HepG2
# Conditions: tested at 10 uM
row,SMILES,INHIBITION [%]
1,c1ccc(CN2CCCC(CNc3ncnc4c3CCNCC4)C2)cc1 (stereo unspecified),45
2,Cc1cc(C)n(CC2CN(CCOc3cccc(C#N)c3)CCO2)n1 (stereo unspecified),20.6
3,CN1CCC2(Cc3ccccc3CN(C(=O)CCN)C2)C1 (stereo unspecified),40
4,CCC1=N[C@@]2(CC[C@@H]3CN(C(=O)NCC4CCCCC4)C[C@@H]32)C(=O)N1,47.4
5,O=C(c1cnccn1)N1CCN(Cc2cccnc2)c2ncccc2C1,11.5
6,Cc1nc(-c2ccc(S(=O)(=O)N3CCC4(CC3)OCCO4)cc2)co1,48.4
7,CCc1ccc(C2COCCN2C(=O)Nc2ccc(C#N)cc2)o1 (stereo unspecified),65.3
8,CCS(=O)(=O)c1ccc(N2CCC(NC(=O)CCC(C)C)CC2)cc1,42.6
9,CC(NC(=O)N1CCC[C@H]1CO)c1noc(-c2ccccc2)n1 (stereo partly specified),8.38
10,CC(NC(=O)c1cc2n(n1)CCCN(C(C)C)C2)c1cn2ccsc2n1 (stereo unspecified),-59.5
11,O=C(CC1Cn2ncnc2NC1=O)Nc1ccccc1 (stereo unspecified),-46.2
12,CN(Cc1cc2c(cc1OC(F)F)OCO2)Cc1nccn1C,43.6
13,c1cc(CN2C[C@H](OCC3CCOCC3)[C@H]3COC[C@H]32)co1,57.3
14,Cc1nc(N2CCCC2)nc2c1CCN(Cc1ccoc1)CC2,8.03
15,Cn1ccnc1CNC(=O)CC1CCCCO1 (stereo unspecified),19.25
16,Cc1n[nH]c(C)c1Sc1ccccc1NC(=O)N1CCN(C)CC1,61.2
17,NC(=O)c1ccc(N2CCCCC2)c(NC(=O)c2cc(Br)ccc2F)c1,86.8
18,Cn1cc(N2C(=O)CC[C@@H]3[C@H]2CCN3Cc2cccc(C#N)c2)cn1,-24.1
19,Cc1nc(CN2CCCC(CCc3ccc(F)c(F)c3)C2)c[nH]1 (stereo unspecified),55.7
20,COCCN1CCC(CN(CC2CCCO2)C(=O)Cn2cccn2)CC1 (stereo unspecified),15.4
21,COCCc1noc(CN2CCOC(Cn3cc(C)cn3)C2)n1 (stereo unspecified),-90.9
22,CCn1cc(CN2C[C@@H]3CCCN3C[C@@H]2CCSC)cn1,24.4
23,O=C1CC2(CCCC2)CC(=O)N1Cc1nccs1,28.4
24,O=C(Nc1nnn[nH]1)c1cc(-c2ccc(Br)s2)n[nH]1,11.3

row,SMILES,INHIBITION [%]
1,Cc1nc(-c2ncc(C(=O)NCCNc3ncccc3C)c(O)n2)cs1,50.3
2,Cc1cccc(OCC(=O)N(Cc2ccncc2)C2CC2)c1,31.3
3,CCOCC(=O)N1CCC2(CC1)COCCN2CCOC,12.1
4,CC(C)c1nc2c(n1C)CCN(Cc1nc(-c3ccco3)no1)C2,7.08
5,CCc1ccc(C(=O)O)cc1S(=O)(=O)N(C)c1cccc(C#N)c1,24.4
6,CN(C)C1COC2(CCN(S(=O)(=O)c3ccc(F)cc3)CC2)C1 (stereo unspecified),57.5
7,Cc1ccc(CNC(=O)CN2CCCCC2Cn2cncn2)s1 (stereo unspecified),-1.14
8,O=C(c1ccco1)N1CCCC2(C1)CN(c1nncs1)CCO2 (stereo unspecified),45.7
9,Cc1noc(C)c1CC(=O)N1CCN(Cc2cscn2)CC1,27.94
10,Cc1nc(O)c2nnn(C[C@H]3CCCN3C(=O)C3CCCC3)c2n1,30.4
11,CN(C)C(=O)COCC1CN(S(C)(=O)=O)Cc2ncn(C)c21 (stereo unspecified),38.2
12,Cc1ccoc1C(=O)N1C[C@H](OCC2CC2)[C@H]2OCCC[C@H]21,-31
13,CC(Cn1cccn1)NC(=O)N(C)Cc1ccsc1 (stereo unspecified),-1.04
14,O=C(CCNc1ncccn1)N1CCCC(n2ccnc2)C1 (stereo unspecified),21.1
15,CCCNC(=O)c1nn(CC)cc1Cl,24.2
16,CCOC(=O)NCCC(=O)NCc1ccc(Oc2ccc(F)cc2)nc1,61.5
17,CCC(=O)N1CCCC1c1nccnc1Nc1ncccn1 (stereo unspecified),42.6
18,CCCc1cc(N2CCC(NC3CCC(O)CC3)CC2)nc(C)n1 (stereo unspecified),2.15
19,O=S(=O)(NCC1COc2ccccc2C1)N1CCCCC1 (stereo unspecified),-7.71
20,Cc1occc1C(=O)N1C[C@@H]2CCCO[C@@H]2[C@H](N(C)Cc2ccco2)C1,43.9
21,CN(Cc1cnn(C)c1)C(=O)NC1CCCC1,8.38
22,c1ccc(O[C@H]2CO[C@@]3(CCN(Cc4ccc5c(c4)OCO5)C3)C2)nc1,71.9
23,CCc1ccc(C(=O)NC(C)c2ccc(S(C)(=O)=O)c(F)c2)o1 (stereo unspecified),6.33
24,Cc1ccc(C(N)c2cccs2)cc1 (stereo unspecified),61.5

row,SMILES,INHIBITION [%]
1,O=C(Cc1cnc(-n2cccc2)s1)NCCCO,-1.99
2,Cc1cccc(C(C(=O)NCc2nc(-c3ncccn3)no2)N(C)C)c1 (stereo unspecified),56.3
3,CNC(=O)[C@@]12CCO[C@@H]1CCN(Cc1scnc1C)C2,19
4,CSc1ccc(C(CNC(C)=O)N2CCc3sccc3C2)cc1 (stereo unspecified),34.9
5,O=C1NC[C@H]2CN(Cc3ccnc4ccccc34)CCN12,-12.1
6,CCc1cc(=O)[nH]c(-c2ccc(NC(C)COC)nc2)n1 (stereo unspecified),-10.3
7,CC(C)NC(=O)N1CCC2(CC(=O)N(c3ccsc3)C2)C1 (stereo unspecified),48.2
8,CCNc1ncnc2c1CN(C1CCCNCC1)C(=O)CN2C (stereo unspecified),40
9,CCc1nc(Cn2ccnc2-c2nccn2C)no1,45.2
10,CCN(CC)C(=O)[C@@H]1C[C@H](N)CN1c1noc(-c2ccccc2)n1,9.04
11,CC1CCCN(Cc2c(C3CCOCC3)[nH]c3ncccc23)C1 (stereo unspecified),59.7
12,CC(C)c1ccc(C(=O)O)cc1S(=O)(=O)Nc1ccc(=O)n(C)c1,-3.87
13,CC(C)Cc1cc(C(=O)N2CCC(N3CCCC3)CC2)cc(O)n1,24.4
14,CN(C)C(=O)N1CCC2(CC1)CCN(Cc1ccccn1)C2=O,20.5
15,Cc1cnn(C2CCCN(C(=O)c3cccc(-n4cnnn4)c3)C2)c1 (stereo unspecified),14.75
16,CCCS(=O)(=O)NC(C)c1cccc(-n2cccn2)c1 (stereo unspecified),29.3
17,Cc1cc(C)c(C(=O)N2CCOCC2c2c(C)n[nH]c2C)o1 (stereo unspecified),-8.4
18,CCCc1nnc(NC(=O)NC(C)Cn2cccn2)s1 (stereo unspecified),-45.6
19,CCC(O)CN1CCN(C(=O)c2ccc(N(C)C)nn2)CC1 (stereo unspecified),-26.6
20,COCCN(Cc1cccnc1)S(=O)(=O)c1cc(C)ccc1F,59.4
21,Cc1noc(C)c1CN1CCOC2(CCCN(c3ccccn3)C2)C1 (stereo unspecified),20.9
22,Fc1cccc(N2CCCC3(CN(Cc4ccncc4)CCO3)C2)c1 (stereo unspecified),81.3
23,Cc1cc(C)c2ncc(C#N)c(N3CCS(=O)(=O)CC3)c2c1,36.3

# Reference: ChEMBL document CHEMBL4513216, “Probing the Open Global Health Chemical Diversity Library for Multistage-Active Starting Points for Next-Generation Antimalarials” (ACS Infect Dis, 2020)
